Reference: article PMC5540273 (PLoS ONE, 2017)

Assays:
Settings in all cases: concentration: 1 μM, replicates: in singlicate; n = 1
EPHA7 = system: EPHA7
EPHA8 = system: EPHA8
EPHB1 = system: EPHB1
EPHB2 = system: EPHB2
EPHB3 = system: EPHB3
EPHB4 = system: EPHB4
EPHB6 = system: EPHB6
ERBB2 = system: ERBB2
ERBB3 = system: ERBB3
ERBB4 = system: ERBB4
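Further: KINOMEscan kinase panel screen.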

Row | SMILES | %Inh (EPHA7) [%] | %Inh (EPHA8) [%] | %Inh (EPHB1) [%] | %Inh (EPHB2) [%] | %Inh (EPHB3) [%] | %Inh (EPHB4) [%] | %Inh (EPHB6) [%] | %Inh (ERBB2) [%] | %Inh (ERBB3) [%] | %Inh (ERBB4) [%]
1 | c1ccc(-c2n[nH]cc2Nc2ccnc3ccccc23)nc1 [GW694077] | 11 | 21 | 18 | 0 | 1 | 0 | 0 | 0 | 4 | 0
2 | Cc1ccc(C(=O)Nc2ccc(Nc3ccnc4cc(-c5nccs5)ccc34)cc2O)cc1.Cl [GW494702] | 0 | 0 | 11 | 21 | 20 | 12 | 50 | 42 | 21 | 10
3 | COc1ccc(CNC(=O)NC2CCN(c3ccnc(Nc4ccc(F)cc4)n3)CC2)cc1 [GSK1379788] | 0 | 0 | 1 | 0 | 0 | 7 | 38 | 34 | 10 | 25
4 | COC(=O)Nc1nc2ccc(Oc3ccc(NC(=O)Nc4cc(C(F)(F)F)ccc4F)cc3)cc2n1C.Cl [GW692089] | 72 | 91.5 | 35 | 43 | 17 | 48 | 67 | 28 | 29 | 4
5 | Cl.Cl.NCC(C(=O)Nc1cc(Br)c(-c2ccnc3[nH]ccc23)s1)c1ccccc1 (centres unmarked) [GSK1269851] | 0 | 13 | 0 | 0 | 27 | 42 | 1 | 5 | 0 | 52
6 | COc1cc(Nc2nccc(N3CCC(NC(=O)Nc4cccc(C(C)=O)c4)C3)n2)cc(OC)c1OC (centres unmarked) [GSK1379753] | 11 | 16 | 18 | 0 | 13 | 6 | 88 | 2 | 0 | 19
7 | O=C(Nc1n[nH]c2nc(-c3ccc(O)cc3)ccc12)C1CC1 [SB-710363] | 0 | 0 | 0 | 16 | 0 | 0 | 38 | 0 | 94.6 | 6
8 | Cl.c1ccc(-c2ccc3c(Nc4ccc5[nH]ccc5c4)ccnc3c2)nc1 [GW440138] | 3 | 25 | 11 | 0 | 1 | 5 | 79 | 63 | 50 | 44
9 | Cl.Cl.NCC(NCc1ccc(-c2ccnc3[nH]ccc23)s1)c1ccccc1 (centres unmarked) [GSK1321565] | 0 | 0 | 13 | 0 | 5 | 7 | 27 | 0 | 19 | 11
10 | c1ccc(-c2cnc3nccnn23)cc1 [AH20685] | 0 | 5 | 0 | 0 | 1 | 0 | 1 | 0 | 0 | 0
11 | O=C(Nc1cccc(-c2nn3ccccc3c2-c2ccnc(Nc3cccc(F)c3)n2)c1)c1c(F)ccc(F)c1Cl [GSK357952] | 11 | 19 | 6 | 0 | 4 | 8 | 48 | 82 | 0 | 76
